Parameters in all cases: scale not given: direction of the effect not stated beside the values
Experiment [1] deals with Protein translocase subunit SecA (Escherichia coli (strain K12)) (UniProt P10408). Kind of experiment: Assay to Identify E. coli SecA ATPase Inhibitors. It is filed as functional. As to conditions: 30 µM.
Experiment [2] deals with T1, Ubiquitin-activating enzyme e1, putative (Leishmania donovani (strain BPK282A1)) (UniProt E9BSI1).
T1 sequence (whole entry): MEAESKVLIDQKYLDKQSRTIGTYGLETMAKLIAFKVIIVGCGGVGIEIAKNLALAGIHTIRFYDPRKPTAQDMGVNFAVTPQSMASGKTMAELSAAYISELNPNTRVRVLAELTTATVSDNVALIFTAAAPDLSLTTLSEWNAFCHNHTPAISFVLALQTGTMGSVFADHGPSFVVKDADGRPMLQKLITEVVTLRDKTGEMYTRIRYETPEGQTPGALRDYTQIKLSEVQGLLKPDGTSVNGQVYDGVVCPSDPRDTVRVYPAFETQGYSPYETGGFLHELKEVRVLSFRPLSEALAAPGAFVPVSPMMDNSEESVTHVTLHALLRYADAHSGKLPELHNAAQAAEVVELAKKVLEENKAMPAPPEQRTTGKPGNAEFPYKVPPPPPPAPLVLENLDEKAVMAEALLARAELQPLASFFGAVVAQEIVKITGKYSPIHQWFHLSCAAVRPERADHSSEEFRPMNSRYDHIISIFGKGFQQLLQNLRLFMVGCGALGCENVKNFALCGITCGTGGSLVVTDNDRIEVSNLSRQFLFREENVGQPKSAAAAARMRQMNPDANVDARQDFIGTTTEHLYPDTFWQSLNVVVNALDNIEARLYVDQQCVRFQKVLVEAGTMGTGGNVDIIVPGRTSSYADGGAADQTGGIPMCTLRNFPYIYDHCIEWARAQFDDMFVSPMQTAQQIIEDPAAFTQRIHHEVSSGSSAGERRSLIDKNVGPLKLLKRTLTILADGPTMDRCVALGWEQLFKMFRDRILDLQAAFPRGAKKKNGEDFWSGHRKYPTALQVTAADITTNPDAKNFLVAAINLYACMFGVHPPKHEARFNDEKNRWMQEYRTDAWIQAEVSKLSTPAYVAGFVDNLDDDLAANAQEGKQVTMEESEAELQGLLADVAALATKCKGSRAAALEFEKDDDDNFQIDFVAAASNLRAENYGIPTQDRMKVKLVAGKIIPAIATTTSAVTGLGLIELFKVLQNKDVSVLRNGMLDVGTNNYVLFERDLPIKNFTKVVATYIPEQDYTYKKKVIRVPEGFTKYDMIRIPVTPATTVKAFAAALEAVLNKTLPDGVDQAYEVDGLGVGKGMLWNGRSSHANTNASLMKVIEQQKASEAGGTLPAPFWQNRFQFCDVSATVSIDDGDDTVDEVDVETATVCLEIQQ
Briefly: Leishmania donovani Ubiquitin Activating Enzyme (LdE1). It is filed as functional. The following applies: 30 µM.

The target in experiment [3] is AMP-activated protein kinase, AMPK (Homo sapiens) (UniProt P54646+O43741+P54619+Q9UGJ0+Q9Y478+Q13131+Q9UGI9). Briefly: AMP-dependent Kinase enzyme assay. An in vitro enzyme assay that detects ADP turnover that is directly proportional to AMPK activity. This uses naive AMPK that is activated during the assay with MK-8722. Type of experiment: functional. The following applies: 30 µM.

Experiment [4] addresses Sialic acid-binding Ig-like lectin 9 (Homo sapiens) (UniProt Q9Y336). Kind of experiment: Hs-Siglec9 ALPHAscreen SOP 20170721. The following applies: 10 µM. In general terms: Bead proximity is the source of the signal in Alpha formats.
For another experiment, the system named is Trypanosoma cruzi. Briefly: Trypanosoma cruzi phosphomannomutase and mannose-1-phosphate guanylyltransferase assay. It is filed as functional. As to conditions: 10 µM.
Experiment [5] addresses T2, Arginase-2, mitochondrial (Homo sapiens) (UniProt P78540).
T2 sequence (whole entry): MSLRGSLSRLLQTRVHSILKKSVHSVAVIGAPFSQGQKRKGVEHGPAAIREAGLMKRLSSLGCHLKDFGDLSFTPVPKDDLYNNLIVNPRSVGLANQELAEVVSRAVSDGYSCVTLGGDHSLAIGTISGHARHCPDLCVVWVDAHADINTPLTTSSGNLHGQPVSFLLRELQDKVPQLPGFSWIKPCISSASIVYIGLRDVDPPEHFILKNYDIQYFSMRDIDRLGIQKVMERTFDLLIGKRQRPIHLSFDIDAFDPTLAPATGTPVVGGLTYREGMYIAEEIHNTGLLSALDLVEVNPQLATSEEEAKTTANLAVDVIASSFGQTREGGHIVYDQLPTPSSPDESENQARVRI
Briefly: in vitro enzyme assay to detect the production of urea directly proportional to the activity of Arginase II. Note: in the data most compounds retested in dose-response had high values. It is filed as functional. The following applies: 33.3 µM.

Experiment [6] addresses T3, Proteasome subunit beta (Trypanosoma cruzi) (UniProt O96673).
T3 sequence (whole entry): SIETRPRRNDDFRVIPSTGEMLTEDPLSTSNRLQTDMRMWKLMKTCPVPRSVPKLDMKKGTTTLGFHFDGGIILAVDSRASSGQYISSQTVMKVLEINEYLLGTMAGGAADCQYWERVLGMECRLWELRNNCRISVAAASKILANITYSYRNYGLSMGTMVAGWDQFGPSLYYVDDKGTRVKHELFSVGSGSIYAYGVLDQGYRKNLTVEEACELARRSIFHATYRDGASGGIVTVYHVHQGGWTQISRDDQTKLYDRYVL
Kind of experiment: Trypanosoma cruzi proteasome chymotrypsin-like activity (TcProtChymo) assay. Note: in the data most compounds retested in dose-response had high values. Type of experiment: functional. The following applies: 9.37 µM.

A further experiment is filed under the species Homo sapiens. Briefly: To identify inhibition of the IFN signalling (Jak-Stat) pathway via expression of an eGFP reporter gene under the control of an IFN-stimulated response element (ISRE) containing MxA promoter. Type of experiment: functional. The following applies: 30 µM. On the technique in general: A reporter such as luciferase makes a cellular process visible.

The target of experiment [7] is T4, Tyrosyl-tRNA synthetase, putative (Trypanosoma cruzi (strain CL Brener)) (UniProt Q4DSP6).
T4 sequence (whole entry): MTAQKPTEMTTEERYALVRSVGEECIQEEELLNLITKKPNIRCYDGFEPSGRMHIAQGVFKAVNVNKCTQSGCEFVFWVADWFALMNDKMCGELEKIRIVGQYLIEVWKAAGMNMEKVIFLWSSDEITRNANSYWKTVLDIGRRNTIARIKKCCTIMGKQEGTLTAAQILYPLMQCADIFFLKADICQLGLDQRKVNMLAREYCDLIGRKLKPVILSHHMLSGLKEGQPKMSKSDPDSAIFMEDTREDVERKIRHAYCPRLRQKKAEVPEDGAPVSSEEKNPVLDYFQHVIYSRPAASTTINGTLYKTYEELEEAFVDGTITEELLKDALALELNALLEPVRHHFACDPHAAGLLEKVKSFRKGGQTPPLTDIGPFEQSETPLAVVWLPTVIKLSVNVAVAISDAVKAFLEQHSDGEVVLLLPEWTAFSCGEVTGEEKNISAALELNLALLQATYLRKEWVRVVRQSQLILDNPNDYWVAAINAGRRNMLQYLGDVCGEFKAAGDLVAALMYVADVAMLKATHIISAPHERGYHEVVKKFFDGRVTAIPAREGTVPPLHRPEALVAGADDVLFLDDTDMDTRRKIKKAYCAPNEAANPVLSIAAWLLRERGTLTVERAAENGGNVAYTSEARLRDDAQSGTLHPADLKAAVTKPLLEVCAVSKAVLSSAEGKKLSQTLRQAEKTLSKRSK
Kind of experiment: Trypanosoma cruzi tyrosyl tRNA synthetase (TcYRS) _High Tyrosine SOP. Note: in the data most compounds retested in dose-response had high values. Type of experiment: functional. The following applies: 30 µM.

The target in experiment [8] is T4, Tyrosyl-tRNA synthetase, putative (Trypanosoma cruzi (strain CL Brener)). Briefly: Trypanosoma cruzi tyrosyl tRNA synthetase (TcYRS) SOP. It is filed as functional. The following applies: 30 µM.
Experiment [9] addresses Chromo domain-containing protein 1 (Saccharomyces cerevisiae (strain ATCC 204508 / S288c) (Baker's yeast)) (UniProt P32657). Briefly: ScCHD-1 Enzyme Inhibition Assay. Note: in the data most compounds retested in dose-response had high values. Type of experiment: functional. The following applies: 30 µM.

For some of these results: Results with a measured potency or affinity are listed apart.

Sequence of Protein translocase subunit SecA (Escherichia coli (strain K12)) (P10408 whole entry): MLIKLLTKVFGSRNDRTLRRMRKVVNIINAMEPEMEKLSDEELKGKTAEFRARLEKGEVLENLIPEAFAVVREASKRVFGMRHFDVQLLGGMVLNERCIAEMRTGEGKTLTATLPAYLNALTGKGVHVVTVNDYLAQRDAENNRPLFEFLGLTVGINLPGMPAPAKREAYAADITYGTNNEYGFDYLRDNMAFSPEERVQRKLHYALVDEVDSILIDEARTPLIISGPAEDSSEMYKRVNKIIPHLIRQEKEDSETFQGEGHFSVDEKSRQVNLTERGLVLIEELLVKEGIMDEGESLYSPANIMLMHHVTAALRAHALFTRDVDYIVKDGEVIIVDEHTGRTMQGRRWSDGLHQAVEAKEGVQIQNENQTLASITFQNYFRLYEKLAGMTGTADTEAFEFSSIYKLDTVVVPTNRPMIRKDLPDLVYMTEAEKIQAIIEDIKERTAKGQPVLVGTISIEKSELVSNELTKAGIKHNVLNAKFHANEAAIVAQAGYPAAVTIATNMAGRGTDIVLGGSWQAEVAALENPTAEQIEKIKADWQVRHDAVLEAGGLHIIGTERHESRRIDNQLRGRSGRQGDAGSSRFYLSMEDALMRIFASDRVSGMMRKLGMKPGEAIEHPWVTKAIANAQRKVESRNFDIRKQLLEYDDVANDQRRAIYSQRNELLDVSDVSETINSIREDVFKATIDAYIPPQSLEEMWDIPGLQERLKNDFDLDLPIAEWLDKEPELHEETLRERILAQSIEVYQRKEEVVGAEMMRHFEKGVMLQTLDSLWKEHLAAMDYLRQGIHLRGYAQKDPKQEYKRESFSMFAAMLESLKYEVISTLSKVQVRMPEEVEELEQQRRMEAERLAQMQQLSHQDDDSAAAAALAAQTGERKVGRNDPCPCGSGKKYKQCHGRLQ
Sequence of Chromo domain-containing protein 1 (Saccharomyces cerevisiae (strain ATCC 204508 / S288c) (Baker's yeast)) (P32657 whole entry, the tested form may be a part): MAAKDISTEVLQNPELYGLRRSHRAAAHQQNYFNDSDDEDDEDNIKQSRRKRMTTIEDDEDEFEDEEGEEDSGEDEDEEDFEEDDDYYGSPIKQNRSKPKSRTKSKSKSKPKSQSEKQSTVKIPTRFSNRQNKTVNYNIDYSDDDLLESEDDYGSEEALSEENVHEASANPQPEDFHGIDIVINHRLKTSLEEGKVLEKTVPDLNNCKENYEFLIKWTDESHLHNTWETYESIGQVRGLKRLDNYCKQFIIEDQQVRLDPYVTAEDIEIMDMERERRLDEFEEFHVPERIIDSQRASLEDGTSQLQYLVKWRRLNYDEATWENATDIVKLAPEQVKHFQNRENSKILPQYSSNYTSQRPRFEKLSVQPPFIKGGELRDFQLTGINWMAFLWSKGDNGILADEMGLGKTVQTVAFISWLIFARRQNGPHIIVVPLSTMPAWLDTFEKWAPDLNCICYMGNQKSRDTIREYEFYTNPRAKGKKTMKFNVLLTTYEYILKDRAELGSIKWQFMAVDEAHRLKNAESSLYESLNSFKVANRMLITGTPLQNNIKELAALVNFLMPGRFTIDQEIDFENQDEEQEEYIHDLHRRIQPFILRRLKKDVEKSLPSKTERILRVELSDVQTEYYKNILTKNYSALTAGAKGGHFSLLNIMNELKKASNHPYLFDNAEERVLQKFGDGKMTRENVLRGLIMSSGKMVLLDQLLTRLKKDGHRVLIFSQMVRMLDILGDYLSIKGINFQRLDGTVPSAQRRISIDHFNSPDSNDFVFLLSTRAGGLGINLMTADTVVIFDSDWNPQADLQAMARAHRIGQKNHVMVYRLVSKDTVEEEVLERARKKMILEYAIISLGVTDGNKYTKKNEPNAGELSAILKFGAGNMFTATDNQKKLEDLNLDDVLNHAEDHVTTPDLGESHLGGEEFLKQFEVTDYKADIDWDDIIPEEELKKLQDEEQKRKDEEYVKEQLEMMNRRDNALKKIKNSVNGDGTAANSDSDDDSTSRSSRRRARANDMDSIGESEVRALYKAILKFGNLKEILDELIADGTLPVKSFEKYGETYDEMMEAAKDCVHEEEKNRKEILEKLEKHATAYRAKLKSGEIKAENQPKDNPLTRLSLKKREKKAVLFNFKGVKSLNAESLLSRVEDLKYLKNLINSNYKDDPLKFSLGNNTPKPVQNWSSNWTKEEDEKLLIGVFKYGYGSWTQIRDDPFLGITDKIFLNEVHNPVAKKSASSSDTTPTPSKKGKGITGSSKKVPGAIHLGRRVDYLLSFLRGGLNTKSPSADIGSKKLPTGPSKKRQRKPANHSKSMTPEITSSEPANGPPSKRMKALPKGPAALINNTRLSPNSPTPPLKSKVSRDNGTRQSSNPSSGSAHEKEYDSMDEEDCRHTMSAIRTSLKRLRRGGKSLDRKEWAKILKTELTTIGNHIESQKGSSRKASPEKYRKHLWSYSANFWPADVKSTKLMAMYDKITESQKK
Sequence of Sialic acid-binding Ig-like lectin 9 (Homo sapiens) (Q9Y336 whole entry): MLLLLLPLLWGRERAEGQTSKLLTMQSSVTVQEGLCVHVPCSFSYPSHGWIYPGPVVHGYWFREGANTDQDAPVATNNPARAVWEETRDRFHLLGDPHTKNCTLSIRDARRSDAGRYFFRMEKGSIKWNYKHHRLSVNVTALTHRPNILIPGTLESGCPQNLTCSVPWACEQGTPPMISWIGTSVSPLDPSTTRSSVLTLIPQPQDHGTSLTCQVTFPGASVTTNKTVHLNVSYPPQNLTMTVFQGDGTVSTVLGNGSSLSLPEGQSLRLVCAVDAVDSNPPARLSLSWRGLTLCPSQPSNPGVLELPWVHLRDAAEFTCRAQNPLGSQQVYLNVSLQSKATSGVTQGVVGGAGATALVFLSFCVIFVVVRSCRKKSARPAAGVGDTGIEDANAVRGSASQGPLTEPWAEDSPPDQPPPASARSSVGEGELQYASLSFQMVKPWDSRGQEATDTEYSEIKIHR

On to `NS(=O)(=O)CCNC(=O)c1nnn(-c2ccccc2)c1C1CC1`, for which the Percent Effect in [1] is 0.0352%; in [2] it was 2.7%; in [3] it was 0.144%; in [4] it was -1.59%; in the experiment with Trypanosoma cruzi, -8.4%; in experiment [5], 2.92%. In addition, the Percent Effect in [6] was 12.1%; in the experiment filed under Homo sapiens, 1.92%; in experiment [7] it was 4.95%; in experiment [8], 6.1%; in experiment [9] it was -4.86%.
With `CCOC1CCN(C(=O)c2c(Cl)c3ccccc3n2C)CC1`, the Percent Effect is -2.47% in [1]; 0% in experiment [2]; -0.042% in experiment [3]; 1.92% in experiment [4]; -2.43% in the experiment with Trypanosoma cruzi; 3.12% in experiment [5]. Further, the Percent Effect in [6] is 13.4%; in the experiment filed under Homo sapiens it was -2.41%; in [7], -2.73%; in experiment [8] it was 11.1%; in [9], -4.88%.
Take `COc1ccc(C(=O)N2CCCCC2c2nc(C)cs2)nn1` (stereo unspecified): the Percent Effect is -4.04% in experiment [1]; 2.6% in experiment [2]; -3.01% in experiment [3]; 4.77% in experiment [4]; 10.3% with Trypanosoma cruzi; 3.2% in experiment [5]. In addition, the Percent Effect in experiment [6] is -4.39%; in the experiment listed under Homo sapiens it was 7.94%; in experiment [7], 5.83%; in experiment [8], 14.6%; in [9], 69.5%.
Turning to `CCCNC(=O)CNC(=O)CCc1ccccc1Br`, the Percent Effect is 0.865% in experiment [1]; 6.94% in [2]; -6.34% in experiment [3]; -5.04% in experiment [4]; 1.85% in the experiment on Trypanosoma cruzi; 13.7% in experiment [5]. Moreover, the Percent Effect was 18.1% in experiment [6]; -8.19% in the experiment filed under Homo sapiens; 2.1% in [7]; 7.69% in experiment [8]; -2.27% in experiment [9].
In the case of `CCc1n[nH]c(C2CN(C(=O)c3cc4c(s3)CCCC4)CCO2)n1` (stereo unspecified), the Percent Effect is -1.02% in experiment [1]; 20.2% in [2]; 0.0672% in [3]; -4.74% in [4]; -6.33% with Trypanosoma cruzi; -0.76% in experiment [5]. Further, the Percent Effect in experiment [6] is 6.96%; in the experiment listed under Homo sapiens it was 30.5%; in experiment [7] it was 1.48%; in experiment [8], 8.86%; in experiment [9] it was -5.65%.
Consider `O=C(Cc1ccccn1)N1CCN(CC2CC2)c2ncccc2C1`, for which the Percent Effect in [1] is -4.53%; in experiment [2] it was 10.7%; in experiment [3], 3.91%; in experiment [4] it was 0.314%; in the experiment on Trypanosoma cruzi it was 0.591%; in experiment [5] it was -0.699%. Moreover, the Percent Effect is 4.85% in experiment [6]; 9.79% in the experiment filed under Homo sapiens; 6.38% in experiment [7]; 16.7% in experiment [8]; -7.07% in experiment [9].
On to `CN(C)c1cncc(C2CCN(CCO)CC2)n1`, for which the Percent Effect in experiment [1] is -3.32%; in experiment [2], 12.2%; in experiment [3], 5.42%; in [4], -1.62%; in the experiment with Trypanosoma cruzi, -2.96%; in experiment [5], -3.94%. In addition, the Percent Effect in experiment [6] is 8.74%; in the experiment listed under Homo sapiens, 8.75%; in experiment [7], 7.53%; in [8] it was 16.9%; in [9], -15.7%.
Consider `Cc1cc(=O)n2ncnc2n1CC(O)c1ccccc1Cl` (stereo unspecified), for which the Percent Effect in experiment [1] was -0.278%; in [2] it was 7.89%; in [3], 6.81%; in experiment [4] it was -5.31%; with Trypanosoma cruzi, -6.52%; in [5] it was -8.28%. Besides, the Percent Effect in [6] was 18.1%; in the experiment filed under Homo sapiens, -6.46%; in [7], 3.19%; in experiment [8], 7.79%; in experiment [9], -2.48%.
Regarding `OC1CCN(Cc2cc3c(cc2Br)OCCO3)CC1`, the Percent Effect in experiment [1] was -3.08%; in experiment [2] it was 4.17%; in [3] it was 1.37%; in experiment [4], -5.64%; with Trypanosoma cruzi it was -7.68%; in experiment [5] it was 4.42%. Further, the Percent Effect in [6] is 0.526%; in the experiment listed under Homo sapiens it was -3.8%; in experiment [7] it was 1.05%; in experiment [8] it was 2.56%; in experiment [9] it was -1.21%.
As for `COCCNC(=O)c1sc(Nc2ccc(Cl)cn2)nc1C`, the Percent Effect is -1.6% in experiment [1]; 20% in [2]; -8.36% in [3]; 6.95% in [4]; 0.589% in the experiment on Trypanosoma cruzi; -3.7% in experiment [5]. Besides, the Percent Effect in [6] was 17.2%; in the experiment listed under Homo sapiens, 5.99%; in experiment [7] it was 6.35%; in experiment [8] it was 10.3%; in [9], -10.7%.
For the compound `Cc1nnc(SCC(=O)N2CCC3(CC2)c2ccccc2CC3O)o1` (stereo unspecified), the Percent Effect in [1] was -5.99%; in experiment [2] it was 13%; in experiment [3], -6.65%; in [4], 21.9%; with Trypanosoma cruzi it was 6.79%; in experiment [5] it was 0%. For the same compound, the Percent Effect in experiment [6] was 7.49%; in the experiment listed under Homo sapiens, -5.03%; in experiment [7], 3.23%; in [8], 16.1%; in experiment [9], -7.51%.
